Our source for the Percent Effect values is ChEMBL document CHEMBL3988442, “University of Dundee, Small-Polar-MMV Screening Library” (2021).

The target of the first test is Sialic acid-binding Ig-like lectin 9 (Homo sapiens) (UniProt Q9Y336). Put plainly: Hs-Siglec9 ALPHAscreen SOP 20170721. Details: scale not given: direction of the effect not stated beside the values. As to conditions: 10 µM. Background: In Alpha technology, singlet oxygen from a donor bead excites a nearby acceptor bead.
Sialic acid-binding Ig-like lectin 9 (Homo sapiens), sequence (Q9Y336 whole entry): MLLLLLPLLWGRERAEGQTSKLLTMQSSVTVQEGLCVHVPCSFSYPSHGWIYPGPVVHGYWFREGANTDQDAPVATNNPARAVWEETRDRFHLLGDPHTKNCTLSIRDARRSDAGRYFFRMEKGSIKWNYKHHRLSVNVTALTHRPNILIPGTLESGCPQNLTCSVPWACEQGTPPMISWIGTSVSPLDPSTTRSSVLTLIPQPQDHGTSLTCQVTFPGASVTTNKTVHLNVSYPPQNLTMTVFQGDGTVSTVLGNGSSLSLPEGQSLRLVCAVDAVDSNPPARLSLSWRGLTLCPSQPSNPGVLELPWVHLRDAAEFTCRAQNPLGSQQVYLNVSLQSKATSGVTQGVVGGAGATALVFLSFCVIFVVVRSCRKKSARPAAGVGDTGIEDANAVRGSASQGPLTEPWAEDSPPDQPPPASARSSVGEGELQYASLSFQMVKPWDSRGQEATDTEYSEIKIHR
For the compound `CCC1CN(CC(=O)Nc2sccc2C#N)CCO1` (stereo not given), the Percent Effect was determined as 2.86%. Regarding `CCn1c(C(=O)N2CCN(CC(C)O)CC2)cc2ccccc21` (stereo not given), the Percent Effect is 7.69%. On to `O=C(NCCCN1CCCC1)c1n[nH]c(=O)c2ccccc12`, for which the Percent Effect is -1.51%.

In the case of `COCC1CCCN(C(=O)c2cc(Cn3ccc4ccccc43)[nH]n2)C1` (stereo not given), the Percent Effect is 11.2%. On the same count and under the same terms, to `CC(C)S(=O)(=O)NCC1CCCN(C(=O)c2ccc3c(c2)CCC3)C1` (stereo not given) belongs -5.74%; to `N#Cc1c(F)cccc1N1CCC(NS(=O)(=O)c2cccs2)CC1`, -2.85%. Still for that read-out and setting: the same measure for `CNc1nc2c(c(C(=O)N3CCCC3)n1)CN(Cc1nccn1C)CC2`: 7.16%; for `CC(C)CCN1CN=C(NS(=O)(=O)c2ccc(F)cc2)NC1`: 1.92%. With `CN(Cc1ncc(C(C)(C)C)o1)C1CCCN(c2cccnn2)C1` (stereo not given), the Percent Effect is -5.13%. As for `Cc1nc2cc(C3CCN(Cc4cccc(F)c4F)C3)nn2c(O)c1C` (stereo not given), the Percent Effect is -3.49%. On to `CCS(=O)(=O)CCN1CCCC1c1noc(C2CC2)n1` (stereo not given), for which the Percent Effect was -3.74%. In the case of `Cc1nc(Cn2nc(C3CCNCC3)n(Cc3ccccc3)c2=O)no1`, the Percent Effect came to 2.54%. On to `CN(C)C(=O)COC1COC2(CCN(S(C)(=O)=O)CC2)C1` (stereo not given), for which the Percent Effect was -7.02%. Turning to `CCNC(=O)NC(=O)CSC(C)c1c(F)cccc1F` (stereo not given), the Percent Effect was -3.31%. Regarding `Cn1cccc1CNC(=O)CCCc1nnc2ccccn12`, the Percent Effect is 1.09%. Turning to `Cc1cccc(CN(Cc2ccc(C)o2)C2CC(C)(C)NC(C)(C)C2)n1`, the Percent Effect is -2.48%. `Cc1ccc(C2CSCCN2C(=O)c2ccsc2)o1` (stereo not given): the Percent Effect amounted to 3.24%. `Cc1csc(N2CCN(C(=O)CCC(=O)c3ccc(C)s3)CC2)n1`: the Percent Effect turned out to be 1.58%. For `O=C(c1cnccn1)N1C[C@@H]2CC[C@H](C1)N(C(=O)Cc1ccsc1)C2`, the Percent Effect came out at 4.9%. Same read-out and setting: to `Cc1ncsc1C(=O)N1CCCC(c2noc(C(C)C)n2)C1` (stereo not given) belongs 26.1%.

Another test relates to Trypanosoma cruzi. Put plainly: Trypanosoma cruzi phosphomannomutase and mannose-1-phosphate guanylyltransferase assay. As to conditions: 10 µM. The arrangement: scale not given: direction of the effect not stated beside the values. The test is classed as functional.
On to `CC(c1ccco1)N(C)Cc1nc2c(cnn2C)c(=O)[nH]1` (stereo not given), for which the Percent Effect was determined as 3.44%. The same measure, in the same setting: the same measure for `CCn1nc(C)c2nnn(CC(=O)Nc3cccc(Cl)c3)c(=O)c21`: 4.13%; for `CCCC(=O)NCc1cc(Br)c(OC)c(OC)c1`: 6.72%.

As to `CC(=O)N(C)CC(=O)Nc1cccc(N2CCN(CC3CC3)CC2)c1`, the Percent Effect was -1.86%. With `CS(=O)(=O)N1CC[C@H]2[C@H](C[C@@H](Cn3cncn3)N2CC2CC2)C1`, the Percent Effect is -1.87%. Take `COc1ccnc(N2CCN(C(=O)CN3CCCC3=O)CC2)n1`: the Percent Effect came out at 2.52%. For `Cc1cc(C)n(CC2CCCCN2Cc2cscn2)n1` (stereo not given), the Percent Effect is -1.27%. Still for that read-out and setting: to `O=C(CC1CCCC1)N1CCCC(c2n[nH]c3nccnc23)C1` (stereo not given) belongs -2.17%; to `CCc1ccc(CN2CC[C@H]3C[C@H](c4nnc(C)[nH]4)O[C@@H]3C2)o1`, 9.52%. With `CN(C)CCNC(=O)c1cc(-c2cnc(N3CCCC3)nc2)cn1C`, the Percent Effect is -0.197%. `Cc1cnn(CCNCc2ccccc2C#N)c1`: the Percent Effect was -5.11%. Regarding `Cc1ccc(CN2CCC3(C2)C(=O)N(CC(C)C)c2ccccc23)s1` (stereo not given), the Percent Effect was -6.25%. On to `NC(=O)Nc1cccc(Oc2ccccn2)c1`, for which the Percent Effect was -3.99%. Turning to `CC(CNC(=O)Nc1cn[nH]c1)N1CCc2ccccc2C1` (stereo not given), the Percent Effect was -1.67%.

Turning to `O=C(CCc1ccc(Br)cc1F)NS(=O)(=O)c1ccc2c(c1)OCCO2`, the Percent Effect is -2.15%. For the compound `CC(NC(N)=O)C(=O)N1CCCN(Cc2nccn2C(C)C)CC1` (stereo not given), the Percent Effect is -1.13%. Consider `CN1Cc2c(C(=O)Nc3cccnc3)ncn2-c2ccccc2S1(=O)=O`, for which the Percent Effect came out at 0%.

Regarding `CN(C(=O)NCCCN1CCCC1)C1CCN(c2ccccc2)C1=O` (stereo not given), the Percent Effect was -7.71%. In the case of `CCSCCC(=O)Nc1ncn(Cc2cccnc2)n1`, the Percent Effect was -5.16%. On to `CNC(=O)[C@@]12CCO[C@@H]1CCN(S(=O)(=O)c1cccc(C)c1)C2`, for which the Percent Effect was found to be 3.23%. On to `CCC1CN(CC(=O)Nc2sccc2C#N)CCO1` (stereo not given), for which the Percent Effect came out at 0.376%. For the compound `CCn1c(C(=O)N2CCN(CC(C)O)CC2)cc2ccccc21` (stereo not given), the Percent Effect turned out to be 10.1%. As for `O=C(NCCCN1CCCC1)c1n[nH]c(=O)c2ccccc12`, the Percent Effect is -10.7%. The same measure, in the same setting: the same measure for `COCC1CCCN(C(=O)c2cc(Cn3ccc4ccccc43)[nH]n2)C1` (stereo not given): 8.75%. Regarding `CC(C)S(=O)(=O)NCC1CCCN(C(=O)c2ccc3c(c2)CCC3)C1` (stereo not given), the Percent Effect came out at 0.588%. For `N#Cc1c(F)cccc1N1CCC(NS(=O)(=O)c2cccs2)CC1`, the Percent Effect is -9.6%. Consider `CNc1nc2c(c(C(=O)N3CCCC3)n1)CN(Cc1nccn1C)CC2`, for which the Percent Effect is 2.38%. Turning to `CC(C)CCN1CN=C(NS(=O)(=O)c2ccc(F)cc2)NC1`, the Percent Effect is -1.38%.

`CN(Cc1ncc(C(C)(C)C)o1)C1CCCN(c2cccnn2)C1` (stereo not given): the Percent Effect is 3.49%. On to `Cc1nc2cc(C3CCN(Cc4cccc(F)c4F)C3)nn2c(O)c1C` (stereo not given), for which the Percent Effect came out at 0.988%. As to `CCS(=O)(=O)CCN1CCCC1c1noc(C2CC2)n1` (stereo not given), the Percent Effect was -4.44%. The same measure, in the same setting: the same measure for `Cc1nc(Cn2nc(C3CCNCC3)n(Cc3ccccc3)c2=O)no1`: -4.25%. Regarding `CN(C)C(=O)COC1COC2(CCN(S(C)(=O)=O)CC2)C1` (stereo not given), the Percent Effect was -1.47%.

Take `CCNC(=O)NC(=O)CSC(C)c1c(F)cccc1F` (stereo not given): the Percent Effect was -5.55%.

With `Cn1cccc1CNC(=O)CCCc1nnc2ccccn12`, the Percent Effect was 3.14%. Same read-out and setting: the same measure for `Cc1cccc(CN(Cc2ccc(C)o2)C2CC(C)(C)NC(C)(C)C2)n1`: -6.13%. Take `Cc1ccc(C2CSCCN2C(=O)c2ccsc2)o1` (stereo not given): the Percent Effect is -1.66%.

Turning to `Cc1csc(N2CCN(C(=O)CCC(=O)c3ccc(C)s3)CC2)n1`, the Percent Effect turned out to be 1.79%.

For `O=C(c1cnccn1)N1C[C@@H]2CC[C@H](C1)N(C(=O)Cc1ccsc1)C2`, the Percent Effect is -4.82%. As for `Cc1ncsc1C(=O)N1CCCC(c2noc(C(C)C)n2)C1` (stereo not given), the Percent Effect amounted to 2.43%.
